We go through four compounds from PubChem BioAssay AID1347137 (National Center for Advancing Translational Sciences (NCATS), 2019).

The other results are listed elsewhere or left out. Results filed as inconclusive are left out. Unmarked numbers belong to inactive results. Calls of active or inactive are those of the source. Calls come from the whole dose curve; as a rule, active = well fitted inhibition curve with a large enough effect; inconclusive = small, poorly fitted or top-dose-only effect; inactive = no such curve, though single readings can be large or run the other way.

The experiment is described as follows: qHTS of pediatric cancer cell lines to identify multiple opportunities for drug repurposing: Orthogonal 3D viability screen for Daoy cells. The note with it: Daoy 3D spheroid viability, PI/Hoechst imaging, 72 h; series mostly up to 30.7 µM; activity change, negative = viability loss: at the top concentration. An excerpt: Drug repurposing or repositioning has been offered as a strategy for drug development in oncology programs. This approach has special potential for childhood cancers and other rare or orphan diseases, where the expected return on new drug development has been a disincentive to pharmaceuticals. […] In this project we exploit the poly-pharmacology of drugs to discover new indications via phenotypic screening of a panel of 19 well-characterized cell lines derived from solid tumors seen in children and adolescents. The goal is to identify approved drugs with previously unrecognized anticancer properties that has the potential to reveal new mechanisms and biological processes involved in carcinogenesis or drug resistance. We employed a titration-based paradigm (quantitative high-throughput screening or qHTS), where all compounds were tested at multiple concentrations for their effect on cell viability. Concentration-response curves (CRCs) were derived directly from the primary screen, and both potency and efficacy values were used to identify compounds with robust bioactivity profiles. […] These two assays will be use to validate active compounds and assess the correlation of compound's potency in 2D vs 3D cultures on selected cell lines. Assay Submitter: Nathalia J. Martinez, National Center for Advancing Translational Sciences, National Institutes of Health, Rockville, MD, USA; email: natalia.martinez@nih.gov Shen, M et al. Quantitative high-throughput phenotypic screening of pediatric cancer cell lines identifies multiple opportunities for drug repurposing. Oncotarget 2017 Dec 19;9(4):4758-4772. PMID 29435139.
The cells were obtained from University of North Carolina (UNC), Pediatric Preclinical Testing Program (PPT), and Coriell Institute (CI). qHTS viability in 3D culture: Cells were assayed in phenol red-free growth media at a density of 1,000 cells/well, with the exception of Daoy, and SH-N-SH which were assayed at 1,500 cells/ well. Thirty muL of cells were dispensed into 384-well, ULA, round bottom plates (Corning) using a Multidrop dispenser. […] Spheroid viability was first determined by high-content imaging using Hoechst 33342 and Propidium Iodide (PI, ThermoFisher Scientific), followed by addition of CellTiter-Glo 3D (Promega). […] Plates were incubated for 30 min at RT on a VWR microplate shaker (300 rpm) and analyzed for luminescence intensity using a ViewLux High-throughput CCD imager equipped with clear filters. […] The data were exported to Excel, and the average fluorescent intensities were used to calculate the ratio of PI over Hoechst, which was used to quantify viability. […]
With `CC[C@H]1CN2CCc3cc(OC)c(OC)cc3[C@@H]2C[C@@H]1C[C@H]1NCCc2cc(OC)c(OC)cc21`, the Potency was 406 nM (active).
On to `CC1(C)O[C@@H]2C[C@@H]3[C@H]4C[C@@H](F)C5=CC(=O)C=C[C@]5(C)[C@@]4(F)[C@@H](O)C[C@]3(C)[C@]2(C(=O)CO)O1`, for which the Potency was 3620 nM (active).
For the compound `C=C1C(=CC=C2CCC[C@]3(C)[C@@H]([C@H](C)C=C[C@H](C)C(C)C)CC[C@@H]23)C[C@@H](O)C[C@@H]1O`, the “activity change, negative = viability loss” value was 54.7%.
Regarding `CC(NCc1ccc2c(c1)nc(NC(=O)c1ccc(-c3cn[nH]c3)s1)n2CC(C)(C)O)C(C)(C)C` (centres undefined), the Potency is 511 nM (active).
